# Source: PubChem BioAssay AID435005 (Broad Institute, 2010)
# In all, about 300,000 compounds went through this assay and about 2,400 (0.8%) were called active. The sample holds actives, similar compounds and a random draw of the others, so the mix is not that of the screen.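 The calls were made as follows: active = Every replicate reaches about 75%, or at least half do and their mean reaches it too (limit read from the data); inconclusive = At least half of replicates reach the limit but their mean does not; inactive = Under half of replicates reach the limit.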
# Test: INS-1E beta cell survival under cytokines – luminescence, primary screen (AID 435005);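 also: 0% = cytokine-treated negative control wells and 100% = positive control rescue; higher means more ATP so stronger rescue from cytokine killing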
# Conditions: INS-1E cytokine-induced death, ATP luminescence, 48 h; active compounds read high; percent of positive-control rescue, neutral wells zero; concentration not given here
row,SMILES,protection from apoptosis
1,COc1cc(SC)ccc1C(=O)NNC(=O)C1COc2ccccc2O1 (centres undefined),-1.75% (inactive)
2,COc1cc(OC)cc(-c2cc3ccc(F)cc3cn2)c1,3.7% (inactive)
3,Cc1ccc(S(=O)(=O)N2CCN(c3ncnc4ccccc34)CC2)cc1,102% (active)
4,CCOC(=O)c1c(NC(=O)c2ccc(S(=O)(=O)N(C)CC3CCCO3)cc2)sc2c1CC(C)(C)NC2(C)C (centres undefined),25.6% (inactive)
5,COc1ccc(Cc2nc(-c3ccccn3)no2)cc1OC,4.66% (inactive)
6,COc1ccc(S(=O)(=O)N(C)C[C@@H]2Oc3ccc(NS(=O)(=O)c4cn(C)cn4)cc3C(=O)N([C@@H](C)CO)C[C@@H]2C)cc1,-2.08% (inactive)
7,COc1ccc2c(c1)CCNC2Cc1ccc(OC)c(O)c1 (centres undefined),-7.35% (inactive)
8,COc1ccc(S(=O)(=O)/N=C2\C=C(NS(=O)(=O)c3ccccc3)C(=O)c3ccccc32)cc1,1.27% (inactive)
9,Cc1oc2c(c1C(=O)N1CCOCC1)C(=O)c1ccccc1C2=O,108% (active)
10,O=Cc1cn(Cc2ccccc2)nc1-c1cccnc1,0.63% (inactive)
11,COc1cc(OC)c(N2CC(C(=O)Nc3cc(Cl)ccc3N3CCOCC3)CC2=O)cc1Cl (centres undefined),26.3% (inactive)
12,COC(=O)c1ccc(/C=C/c2c(-c3ccc(OC)cc3)sc3ccccc23)cc1,5.7% (inactive)
13,CCCCCCCCCCOC(=O)Cn1c(COc2ccc(C)cc2)[n+](C)c2ccccc21,112% (active)
14,O=C(Cc1nc2ccccc2[nH]c1=O)c1ccc(Cl)cc1,-0.338% (inactive)
15,COc1ccc(C)cc1NC(=O)CSc1cccc[n+]1[O-],-1.83% (inactive)
16,Cc1ccc(NS(=O)(=O)c2ccc(C(C)C)cc2)cc1S(=O)(=O)N1CCOCC1,4.91% (inactive)
17,CN(c1ccccc1)S(=O)(=O)c1cccc(NC(=O)Cc2ccc(Cl)cc2)c1,14.2% (inactive)
18,C=CC[C@H](CC(=O)OC(C)(C)C)C(=O)OC[C@H]1CCCN1C(=O)[C@H](CC=C)CC(=O)N(CCO)Cc1ccccc1,5.16% (inactive)
19,CCN(C[C@H]1N[C@@](Cc2ccccc2)(C(=O)OC)[C@H]2C(=O)N(Cc3ccccc3)C(=O)[C@@H]12)C(=O)c1ccc(C)cc1,13.6% (inactive)
20,COC(=O)[C@]1(Cc2ccccc2)N[C@H](CN(C)S(=O)(=O)c2ccc(F)cc2)[C@@H]2C(=O)N(Cc3ccccc3)C(=O)[C@@H]21,10.3% (inactive)
21,Cc1ccc(C2CC(c3cccc(C)c3)n3nc(N)nc3N2)cc1 (centres undefined),101% (active)
22,COc1ccc(Cc2nnc(N/N=C/c3ccccc3O)[nH]c2=O)cc1OC,85.2% (active)
23,CC(C(=O)N1CCc2ccccc21)N(C)CC(=O)Nc1ccc(F)cc1 (centres undefined),6.77% (inactive)
24,CCOc1cc(N2CCOCC2)c(OCC)cc1NC(=O)COc1cccc(Cl)c1,0.61% (inactive)
